Results filed as inconclusive are left out. Entries that show only a call come without a potency. Active and inactive are the calls of the source. The call rests on the fitted dose curve; in most records, active means well fitted activation curve with a large enough effect in the repeat runs; inconclusive means weak or mixed curves; inactive means flat fitted curve, though single readings scatter. Residues, ends and D or L forms follow the SMILES beside them.
Assay: A CellTox Green Cytotoxicity Assay to monitor cytotoxicity in HEK293 cells - 24 hour (AID 1224875); further: nearly all actives have a fitted effect of over 45% in size
Details: CellTox Green fluorescence; series mostly up to 76.8 µM
Source text: National Center for Advancing Translational Sciences [NCATS]
NIH Chemical Genomics Center [NCGC]
U.S. Environmental Protection Agency [EPA]
National Institutes of Environmental Health Sciences [NIEHS]
National Toxicology Program [NTP]
Cell-based models are critical for drug discovery. Determining the natural cytotoxic effects resulting from test compounds is an essential research activity. A CellTox Green Cytotoxicity Assay to monitor cytotoxicity in real time of continues cell culture during 40 hours of the compound treatment was used to screen Tox21 10K library compounds in Hek293 cells. CellTox Green Cytotoxicity Assay is a nonlytic, homogeneous, biofluorescent method to measure cytotoxicity in cell culture after experimental manipulation. The assay system uses a proprietary asymmetric cyanine dye that is excluded from viable cells but preferentially stains the dead cell's DNA. […] Viable cells produce no appreciable increases in fluorescence. Therefore, the fluorescence signal produced by the binding interaction with dead cell DNA is proportional to cytotoxicity.
The mixture of Hek293 cell suspension and reagents were dispensed at 600cells/6 ul/well in 1536-well tissue culture treated black solid bottom plates using a Multidrop dispenser. After the assay plates were incubated at a 37 C/5% CO2 incubator for 5 hours, 23 nL of compounds dissolved in DMSO, positive and negative controls was transferred to the assay plate by a pintool work station. The plates were incubated at 37 C for 40 hours. The fluorescence intensity were measured at 0h, 8h, 16h, 24h, 32h and 40h time points using ViewLux plate reader during compound treatment.

Row | Compound | Potency
1 | Cc1cn([C@H]2C[C@H](N=[N+]=[N-])[C@@H](CO)O2)c(=O)[nH]c1=O | inactive
2 | O=C1NC(=O)c2ccccc21 | inactive
3 | OC(Cn1cncn1)(Cn1cncn1)c1ccc(F)cc1F | inactive
4 | CCOc1ccc(NC(=O)CC(C)O)cc1 (stereo not given) | inactive
5 | CCCNC(=O)NS(=O)(=O)c1ccc(Cl)cc1 | inactive
6 | O=C(O)CCCCCCCC(=O)O | inactive
7 | CCCCC(CC)COC(=O)/C=C/c1ccc(OC)cc1 (stereo not given) | inactive
8 | CC(O)CO (stereo not given) | inactive
9 | CC(C)(Oc1ccc(C2CC2(Cl)Cl)cc1)C(=O)O (stereo not given) | inactive
10 | O=c1ccc2ccccc2o1 | inactive
11 | N=C(N)c1ccc(OCCCCCOc2ccc(C(=N)N)cc2)cc1 | inactive
12 | O=C(c1ccccc1)C(O)c1ccccc1 (stereo not given) | inactive
13 | COc1ccc2[nH]cc(CCNC(C)=O)c2c1 | inactive
14 | CCC1(c2ccccc2)C(=O)NCNC1=O | inactive
15 | Cn1c(=O)c2[nH]cnc2n(C)c1=O | inactive
16 | O=C(O)c1cccnc1 | inactive
17 | CCCCOC(=O)CC(CC(=O)OCCCC)(OC(C)=O)C(=O)OCCCC | inactive
18 | CCCC(CCC)C(=O)O | inactive
19 | CC1(C)[C@@H]2CC[C@@]1(C)C(=O)C2 | inactive
20 | O=C(O)c1cccc([N+](=O)[O-])c1 | inactive

Row | Compound | Potency
21 | NNC(=O)c1ccncc1 | inactive
22 | NC(=O)c1ccccc1O | inactive
23 | CC(=O)OCC(COC(C)=O)OC(C)=O | inactive
24 | Nc1ccc(O)c(C(=O)O)c1 | inactive
25 | O=C(O)CCCCC(=O)O | inactive
26 | CC(=O)NS(=O)(=O)c1ccc(N)cc1 | inactive
27 | C/C=C/c1ccc(OC)cc1 | inactive
28 | COc1c2occc2cc2ccc(=O)oc12 | inactive
29 | Nc1ccc(C(=O)O)cc1 | inactive
30 | CC(=O)Nc1nnc(S(N)(=O)=O)s1 | inactive
31 | Nc1ccc(S(=O)(=O)c2ccc(N)cc2)cc1 | inactive
32 | O=C1CN(/N=C/c2ccc([N+](=O)[O-])o2)C(=O)N1 | inactive
33 | NC(=O)c1cnccn1 | inactive
34 | CC(O)CN(CCN(CC(C)O)CC(C)O)CC(C)O (stereo not given) | inactive
35 | O=C(O)c1[nH]n(-c2ccc(S(=O)(=O)O)cc2)c(=O)c1N=Nc1ccc(S(=O)(=O)O)cc1 | inactive
36 | Cc1ccc(O)cc1 | inactive
37 | NC(N)=O | inactive
38 | COC(=O)[C@H](Cc1ccccc1)NC(=O)[C@@H](N)CC(=O)O (H-Asp-Phe-OMe) | inactive
39 | O=S(=O)(O)c1ccc2cc(O)ccc2c1 | inactive
40 | CCCN(CCC)S(=O)(=O)c1ccc(C(=O)O)cc1 | inactive

— PubChem BioAssay (Tox21)
